Measured values published in PubChem BioAssay.
Activity calls are given as the source filed them. Unless noted, how the calls were made is not given here.

How the values were obtained:
[1] = anti-His antibody binders, primary screen, artefact control for SMM control protein annotation, biochemical, small-molecule microarray, 635 nm fluorescence (AID 1128); conditions: anti-His Alexa647 antibody binding, higher = more signal;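 further: score merges feature fluorescence with signal-to-noise for each printed compound spot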
[2] = test system: Human papillomavirus type 1a E7 protein (residues 1-88); assay: HPV1a E7 small-molecule binders, primary screen, biochemical, small-molecule microarray, residues 1-88, 635 nm (AID 1129); conditions: small-molecule microarray binding, fluorescence 635 nm; higher = more signal
[3] = target: Focal adhesion kinase 1 (Homo sapiens) (UniProt Q05397); assay: small-molecule microarray binders of FAK, primary screen, biochemical, 635/667 nm fluorescence, BSA, DTT (AID 1130); conditions: PTK2 binding, 635 nm fluorescence, higher = more signal;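 further: composite of spot emission at 667 nm and signal to noise over triplicate slides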
Chain of Focal adhesion kinase 1 (Homo sapiens) (Q05397 whole entry, looked up): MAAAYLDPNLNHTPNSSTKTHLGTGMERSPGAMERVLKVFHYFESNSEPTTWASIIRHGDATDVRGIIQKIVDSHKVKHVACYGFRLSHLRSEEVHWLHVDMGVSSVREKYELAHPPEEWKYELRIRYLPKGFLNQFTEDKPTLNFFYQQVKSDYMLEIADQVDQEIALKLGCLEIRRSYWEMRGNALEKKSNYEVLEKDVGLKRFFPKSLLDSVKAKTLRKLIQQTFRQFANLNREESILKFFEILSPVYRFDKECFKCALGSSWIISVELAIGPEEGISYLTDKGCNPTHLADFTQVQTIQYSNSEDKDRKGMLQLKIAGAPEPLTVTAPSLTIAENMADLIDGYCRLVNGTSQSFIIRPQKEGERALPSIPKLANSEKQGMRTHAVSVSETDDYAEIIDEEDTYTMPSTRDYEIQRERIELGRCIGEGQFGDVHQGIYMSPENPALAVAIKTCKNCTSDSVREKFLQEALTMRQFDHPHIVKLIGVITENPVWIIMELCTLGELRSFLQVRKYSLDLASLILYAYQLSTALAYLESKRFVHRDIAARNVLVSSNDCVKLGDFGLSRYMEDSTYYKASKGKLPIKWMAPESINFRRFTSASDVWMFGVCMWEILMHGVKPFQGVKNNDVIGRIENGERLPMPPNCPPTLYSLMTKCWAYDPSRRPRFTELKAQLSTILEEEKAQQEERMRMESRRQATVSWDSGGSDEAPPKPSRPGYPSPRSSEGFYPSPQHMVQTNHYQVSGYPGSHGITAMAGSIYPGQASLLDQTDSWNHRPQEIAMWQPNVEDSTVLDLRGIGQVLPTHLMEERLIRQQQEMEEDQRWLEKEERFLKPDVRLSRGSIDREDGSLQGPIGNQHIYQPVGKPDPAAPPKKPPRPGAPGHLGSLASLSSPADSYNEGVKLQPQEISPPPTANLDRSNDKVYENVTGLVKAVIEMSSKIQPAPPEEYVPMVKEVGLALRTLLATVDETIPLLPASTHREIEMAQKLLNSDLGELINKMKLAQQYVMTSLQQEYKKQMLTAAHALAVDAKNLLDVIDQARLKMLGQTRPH

[4] = test system: Fibrinogen (Alexa647-labelled); assay: fibrinogen binders on compound microarrays, profiling panel, artefact control for SMM control-protein annotation, biochemical, small-molecule microarray, 635/667 nm fluorescence (AID 1131); conditions: fibrinogen-A647 binding fluorescence, higher = more signal;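 further: z-score merges 667 nm fluorescence with per-spot signal-to-noise over triplicate slides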
[5] = target: Follistatin (Homo sapiens) (UniProt P19883); assay: follistatin binders on small-molecule microarrays, primary screen, biochemical, small-molecule microarray, 635/667 nm fluorescence (AID 1132); conditions: FST binding, 635 nm fluorescence, higher = more signal
Chain of Follistatin (Homo sapiens) (P19883 whole entry, looked up): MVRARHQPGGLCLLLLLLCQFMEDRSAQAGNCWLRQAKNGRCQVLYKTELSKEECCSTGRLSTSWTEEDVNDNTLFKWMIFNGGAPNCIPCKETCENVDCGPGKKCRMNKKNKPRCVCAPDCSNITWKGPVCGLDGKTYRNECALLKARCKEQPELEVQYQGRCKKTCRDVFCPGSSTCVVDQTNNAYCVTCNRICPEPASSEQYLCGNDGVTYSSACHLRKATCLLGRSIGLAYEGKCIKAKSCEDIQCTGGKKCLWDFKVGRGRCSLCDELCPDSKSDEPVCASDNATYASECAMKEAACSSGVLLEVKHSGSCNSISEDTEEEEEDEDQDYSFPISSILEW

[6] = target: Fibroblast growth factor 2 (Homo sapiens) (UniProt P09038); assay: FGF2 binders on small-molecule microarrays, primary screen, biochemical, small-molecule microarray, 635/667 nm fluorescence (AID 1133); conditions: small-molecule microarray binding, FGF2, fluorescence 635/667; higher = more signal
Chain of Fibroblast growth factor 2 (Homo sapiens) (P09038 whole entry, looked up): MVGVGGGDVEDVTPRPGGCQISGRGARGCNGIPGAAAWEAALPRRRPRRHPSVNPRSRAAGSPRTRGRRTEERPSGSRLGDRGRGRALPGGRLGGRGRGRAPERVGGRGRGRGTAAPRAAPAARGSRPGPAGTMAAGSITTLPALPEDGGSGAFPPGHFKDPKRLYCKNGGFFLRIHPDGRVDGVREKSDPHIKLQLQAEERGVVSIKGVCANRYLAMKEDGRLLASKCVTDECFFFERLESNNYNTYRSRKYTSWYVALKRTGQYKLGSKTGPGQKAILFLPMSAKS

[7] = mitochondrial membrane potential change in A549 cells, profiling panel, cell-based, JC-1 fluorescence, basal, 24 h, 100 nL (AID 1138); conditions: higher = more signal;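 further: A549 lung adenocarcinoma cells under basal conditions with no added stimulus; test concentration not given here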
Lefty1 = Lefty1 binders on small-molecule microarrays, primary screen, biochemical, small-molecule microarray, 635/667 nm fluorescence (AID 1139); conditions: small-molecule microarray binding, fluorescence 635/667; higher = more signal
[8] = test system: wheat germ agglutinin (Triticum aestivum), Alexa647-labelled; assay: wheat germ agglutinin binders on compound microarrays, profiling panel, artefact control for SMM control-protein annotation, biochemical, small-molecule microarray, 635/667 nm fluorescence (AID 1140); conditions: WGA-A647 binding, 635 nm fluorescence, higher = more signal;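 further: score merges 667 nm feature emission with signal to noise over triplicate slides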
[9] = target: Luciferin 4-monooxygenase (Photinus pyralis) (UniProt P08659); assay: firefly luciferase enzyme inhibitors, primary screen, biochemical, luminescence, purified enzyme, 2006 set (AID 1141); conditions: SteadyGlo luminescence, 30 min, higher = more signal, called active from +8 up or from −8 down;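 further: cell-free assay with purified firefly luciferase at 100 ng per well in PBS; test concentration not given here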
Chain of Luciferin 4-monooxygenase (Photinus pyralis) (P08659 whole entry, looked up): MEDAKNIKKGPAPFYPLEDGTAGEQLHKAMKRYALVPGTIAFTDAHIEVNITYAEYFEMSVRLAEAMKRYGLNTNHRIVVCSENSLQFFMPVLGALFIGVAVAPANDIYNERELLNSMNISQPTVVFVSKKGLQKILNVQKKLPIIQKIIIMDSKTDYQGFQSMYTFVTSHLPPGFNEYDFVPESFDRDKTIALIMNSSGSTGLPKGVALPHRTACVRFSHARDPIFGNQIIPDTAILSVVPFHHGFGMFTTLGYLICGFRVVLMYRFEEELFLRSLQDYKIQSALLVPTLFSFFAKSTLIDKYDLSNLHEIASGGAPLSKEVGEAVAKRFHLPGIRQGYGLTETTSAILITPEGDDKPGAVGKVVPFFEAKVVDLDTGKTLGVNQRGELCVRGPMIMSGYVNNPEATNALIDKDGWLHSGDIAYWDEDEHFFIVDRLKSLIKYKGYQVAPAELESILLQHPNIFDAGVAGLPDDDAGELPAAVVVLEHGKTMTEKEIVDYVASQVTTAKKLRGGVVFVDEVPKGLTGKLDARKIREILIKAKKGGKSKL

[10] = test system: Wnt5a (protein binding on small-molecule microarray); assay: Wnt5a binders on small-molecule microarray, primary screen, biophysical, 635/667 nm fluorescence (AID 1142); conditions: 635 nm fluorescence, higher = more signal;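 further: fluorescence read at 667 nm with signal to noise per printed feature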
[11] = cell viability in Huh7 cells, primary screen, cytotoxicity control for HCV replication inhibitor project, CellTiter-Glo luminescence, basal, 48 h (AID 1143); conditions: Huh7 HCV replicon, higher = more signal, called active from +8 up or from −8 down;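 further: Huh7 hepatoma cells carrying a hepatitis C replication reporter with no stimulus; test concentration not given here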
[12] = P. aeruginosa biofilm formation inhibitors, primary screen, PAO1 strain, BacTiter-Glo luminescence, LB-PBS (AID 1144); conditions: 12 h, higher = more signal
[13] = CREB reporter modulators without forskolin, primary screen, cell-based, PC12, CRE-LacZ reporter, unstimulated (AID 1145); conditions: no forskolin, luminescence, 4.5 h, higher = more signal, called active from +8 up or from −8 down
[14] = CREB reporter modulators under forskolin, primary screen, cell-based, PC12, CRE-LacZ reporter, forskolin-stimulated (AID 1146); conditions: luminescence, 4.5 h, higher = more signal, called active from +8 up or from −8 down;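 further: PC12 cells with 6xCRE LacZ reporter stimulated by forskolin 10 µM; beta-galactosidase reporter signal reflecting CREB driven transcription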
[15] = target: Streptavidin (Streptomyces avidinii) (UniProt P22629); assay: streptavidin binders on small-molecule microarray, primary screen, artefact control for SMM compound annotation, biophysical, 635/667 nm fluorescence (AID 1147); conditions: streptavidin binding, higher = more signal;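 further: signal reflects streptavidin binding to arrayed compounds as a control protein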
Chain of Streptavidin (Streptomyces avidinii) (P22629 whole entry, looked up): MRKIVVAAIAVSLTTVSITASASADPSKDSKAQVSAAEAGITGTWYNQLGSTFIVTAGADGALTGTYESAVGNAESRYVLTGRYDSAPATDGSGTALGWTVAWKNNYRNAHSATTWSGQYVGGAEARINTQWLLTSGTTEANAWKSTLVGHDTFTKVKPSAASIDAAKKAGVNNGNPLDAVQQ

[16] = small-molecule binders of probe aInhba, primary screen, biochemical, small-molecule microarray, 635/667 nm fluorescence (AID 1148); conditions: higher = more signal;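 further: score merges 667nm spot fluorescence with signal-to-noise for antibody binding to printed compounds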
Torsin-1A (Homo sapiens) [17] = target: Torsin-1A (Homo sapiens) (UniProt O14656); assay: torsin A binders from cell lysate, primary screen, small-molecule microarray, wild-type, 635/667 nm (AID 1149); conditions: COS7 hTOR1A-WT lysate, 635 nm fluorescence, higher = more signal
Chain of Torsin-1A (Homo sapiens) (O14656 whole entry, looked up): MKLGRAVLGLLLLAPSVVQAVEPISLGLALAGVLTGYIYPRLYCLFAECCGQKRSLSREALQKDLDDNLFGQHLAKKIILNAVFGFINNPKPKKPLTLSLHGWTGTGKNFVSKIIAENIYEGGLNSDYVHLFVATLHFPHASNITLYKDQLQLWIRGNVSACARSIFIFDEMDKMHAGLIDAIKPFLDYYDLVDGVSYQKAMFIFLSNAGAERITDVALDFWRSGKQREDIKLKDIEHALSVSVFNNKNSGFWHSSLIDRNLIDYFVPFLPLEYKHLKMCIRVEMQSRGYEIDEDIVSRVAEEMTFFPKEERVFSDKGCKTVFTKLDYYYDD

Torsin-1A (Homo sapiens) [18] = target: Torsin-1A (Homo sapiens) (UniProt O14656); assay: small-molecule binders of mutant TOR1A in lysate, primary screen, cell lysate, small-molecule microarray, COS7 lysate, 635/667 nm fluorescence (AID 1150); conditions: COS7 hTOR1A mutant lysate, 635 nm fluorescence, higher = more signal;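 further: score pools 667 nm emission and signal to noise measuring lysate protein binding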
[19] = test system: Sonic hedgehog protein (Shh); assay: small-molecule binders of Shh protein, primary screen, biochemical, small-molecule microarray, 635/667 nm fluorescence (AID 1151); conditions: small-molecule microarray binding, 635 nm fluorescence; higher = more signal;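 further: Shh protein binding to compounds spotted on small-molecule microarray slides; score combines spot fluorescence intensity with signal-to-noise across triplicate slides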

C=CC[C@@]1(C(=O)O)N=C(c2ccc(OCCCO)cc2)O[C@@H]1c1ccccc1CN=[N+]=[N-]
composite z-score [1]: 0.706
composite z-score [2]: 0.86
composite z-score [3]: 0.518
composite z-score [4]: 0.68
composite z-score [5]: 0.939
composite z-score [6]: 0.381
z-score [7]: -0.472
composite z-score (Lefty1): 0.588
composite z-score [8]: 1.24
z-score [9]: -0.926 (inactive)
composite z-score [10]: 0.229
z-score [11]: -1.9 (inactive)
z-score [12]: -1.6 (inactive)
z-score [13]: -0.183 (inactive)
z-score [14]: -1.13 (inactive)
composite z-score [15]: 1.93
composite z-score [16]: -0.0736
composite z-score (Torsin-1A (Homo sapiens) [17]): -0.0975
composite z-score (Torsin-1A (Homo sapiens) [18]): 0.884
composite z-score [19]: 0.582

C[C@H]1NC(=O)C([C@@H](C)OCc2ccccc2)NC(=O)[C@@]23C(=O)N[C@@H](Cc4ccccc4)C2[C@H](C)[C@@]2(C)O[C@H]2C3/C=C/C/C=C\CNC1=O (stereo not given in full)
composite z-score [1]: 0.296
composite z-score [2]: -0.728
composite z-score [3]: -0.235
composite z-score [4]: -0.394
composite z-score [5]: 0.425
composite z-score [6]: 0.545
z-score [7]: 0.919
composite z-score (Lefty1): 0.459
composite z-score [8]: -0.682
z-score [9]: -1.02 (inactive)
composite z-score [10]: 0.0077
z-score [11]: -1.16 (inactive)
z-score [12]: 1.3 (inactive)
z-score [13]: 4.12 (inactive)
z-score [14]: -0.836 (inactive)
composite z-score [15]: -0.556
composite z-score [16]: -0.179
composite z-score (Torsin-1A (Homo sapiens) [17]): 0.378
composite z-score (Torsin-1A (Homo sapiens) [18]): 0.352
composite z-score [19]: 0.551

O=C1N(Cc2ccccc2)c2ccccc2[C@H]2OC(c3ccc(OCCCO)cc3)=N[C@@]12Cc1ccccc1
composite z-score [1]: 2.1
composite z-score [2]: 1.19
composite z-score [3]: 0.6
composite z-score [4]: 0.696
composite z-score [5]: 1.35
composite z-score [6]: 1.52
z-score [7]: -1.4
composite z-score (Lefty1): 0.584
composite z-score [8]: 0.694
z-score [9]: -2.98 (inactive)
composite z-score [10]: 0.806
z-score [11]: -4.93 (inactive)
z-score [12]: -0.0376 (inactive)
z-score [13]: 0.708 (inactive)
z-score [14]: -1.07 (inactive)
composite z-score [15]: 0.0454
composite z-score [16]: 0.147
composite z-score (Torsin-1A (Homo sapiens) [17]): -0.0599
composite z-score (Torsin-1A (Homo sapiens) [18]): 0.242
composite z-score [19]: 1.64

COc1ccc([Si](C)(C)[C@H]2[C@H](CCn3cc([C@H](O)c4ccccc4)nn3)O[C@@]3(C(=O)N(C)c4c(Br)cc(C)cc43)[C@@H]2C)cc1
composite z-score [1]: 0.523
composite z-score [2]: -0.212
composite z-score [3]: -0.472
composite z-score [4]: -0.496
composite z-score [5]: 1.5
composite z-score [6]: 1.87
z-score [7]: 0.134
composite z-score (Lefty1): 1.37
composite z-score [8]: 0.343
z-score [9]: -0.877 (inactive)
composite z-score [10]: -0.0472
z-score [11]: -4.01 (inactive)
z-score [12]: -0.23 (inactive)
z-score [13]: 7.95 (inactive)
z-score [14]: -1.66 (inactive)
composite z-score [15]: -0.124
composite z-score [16]: -0.208
composite z-score (Torsin-1A (Homo sapiens) [17]): 0.877
composite z-score (Torsin-1A (Homo sapiens) [18]): 0.19
composite z-score [19]: 0.964

COc1ccc(CCNC(=O)[C@@H]2c3ccccc3C(=O)N(CC34CC5CC(CC(C5)C3)C4)[C@H]2c2ccc(CO)cc2)cc1
composite z-score [1]: 1.3
composite z-score [2]: 1.15
composite z-score [3]: 0.548
composite z-score [4]: 0.61
composite z-score [5]: 1.07
composite z-score [6]: 1.47
z-score [7]: 0.125
composite z-score (Lefty1): 0.867
composite z-score [8]: 0.965
z-score [9]: 1.36 (inactive)
composite z-score [10]: 0.788
z-score [11]: -3.34 (inactive)
z-score [12]: -2.65 (inactive)
z-score [13]: 0.441 (inactive)
z-score [14]: -0.887 (inactive)
composite z-score [15]: 0.4
composite z-score [16]: -0.0006
composite z-score (Torsin-1A (Homo sapiens) [17]): 0.713
composite z-score (Torsin-1A (Homo sapiens) [18]): 0.801
composite z-score [19]: 1.4

COC(=O)[C@H](Cc1ccc(O)cc1)N1CC2=CCCC=C[C@@H]2[C@H]1[C@H](O)Cc1ccccc1
composite z-score [1]: 0.0409
composite z-score [2]: -0.24
composite z-score [3]: -0.0148
composite z-score [4]: 0.92
composite z-score [5]: 0.359
composite z-score [6]: 0.348
z-score [7]: -0.934
composite z-score (Lefty1): 0.58
composite z-score [8]: 0.216
z-score [9]: -1.63 (inactive)
composite z-score [10]: 0.0799
z-score [11]: -0.567 (inactive)
z-score [12]: -1.21 (inactive)
z-score [13]: 2.13 (inactive)
z-score [14]: 1.24 (inactive)
composite z-score [15]: -0.53
composite z-score [16]: 0.0108
composite z-score (Torsin-1A (Homo sapiens) [17]): -0.246
composite z-score (Torsin-1A (Homo sapiens) [18]): -0.0258
composite z-score [19]: 0.33

CCCC=C(CCC)[C@@H](NC(=O)c1ccccc1)c1ccc(C(=O)OC)cc1
composite z-score [1]: 0.877
composite z-score [2]: 0.598
composite z-score [3]: -0.17
composite z-score [4]: 0.214
composite z-score [5]: 1.06
composite z-score [6]: 1.1
z-score [7]: -1.71
composite z-score (Lefty1): 0.439
composite z-score [8]: -0.0525
z-score [9]: 1.5 (inactive)
composite z-score [10]: 0.675
z-score [11]: -4.41 (inactive)
z-score [12]: -0.947 (inactive)
z-score [13]: -0.379 (inactive)
z-score [14]: 0.0425 (inactive)
composite z-score [15]: -0.0576
composite z-score [16]: 0.326
composite z-score (Torsin-1A (Homo sapiens) [17]): 0.615
composite z-score (Torsin-1A (Homo sapiens) [18]): 0.546
composite z-score [19]: 0.293

C=CCC(OC(C)=O)[C@@H]1[C@@H](N(Cc2cccc3ccccc23)C(=O)c2ccc(C)cc2)c2cc(OCCCO)ccc2N1C(=O)c1ccc2ccccc2n1 (stereo not given in full)
composite z-score [1]: -0.24
composite z-score [2]: 0.098
composite z-score [3]: 0.348
composite z-score [4]: 0.682
composite z-score [5]: 0.584
composite z-score [6]: 0.0013
z-score [7]: 0.644
composite z-score (Lefty1): 0.644
composite z-score [8]: 0.391
z-score [9]: -1.05 (inactive)
composite z-score [10]: 0.0305
z-score [11]: -0.846 (inactive)
z-score [12]: -0.106 (inactive)
z-score [13]: 0.642 (inactive)
z-score [14]: 0.154 (inactive)
composite z-score [15]: 0.2
composite z-score [16]: 0.0664
composite z-score (Torsin-1A (Homo sapiens) [17]): -0.0107
composite z-score (Torsin-1A (Homo sapiens) [18]): 0.121
composite z-score [19]: 0.709

O=C1N(CCS(=O)(=O)c2ccccc2)c2ccccc2[C@@H]2OC(c3ccc(OCCCO)cc3)=N[C@]12CCS(=O)(=O)c1ccccc1
composite z-score [1]: 0.7
composite z-score [2]: 1.2
composite z-score [3]: 0.575
composite z-score [4]: 0.922
composite z-score [5]: 1.38
composite z-score [6]: 1.5
z-score [7]: -1.59
composite z-score (Lefty1): 0.553
composite z-score [8]: 0.465
z-score [9]: -3.78 (inactive)
composite z-score [10]: 0.277
z-score [11]: -1.35 (inactive)
z-score [12]: 0.647 (inactive)
z-score [13]: 2.41 (inactive)
z-score [14]: 0.103 (inactive)
composite z-score [15]: 1.12
composite z-score [16]: 0.103
composite z-score (Torsin-1A (Homo sapiens) [17]): 0.741
composite z-score (Torsin-1A (Homo sapiens) [18]): 1.43
composite z-score [19]: 1.3

COCCOC(=O)N1C(=O)[C@@]2(c3cc(C#Cc4ccc(OC)cc4)ccc31)[C@H](C(=O)Nc1nc3ccccc3s1)[C@H]1C(=O)O[C@H](c3ccccc3)[C@H](c3ccccc3)N1[C@@H]2c1ccccc1OCCO
composite z-score [1]: 0.484
composite z-score [2]: 1.05
composite z-score [3]: 0.0699
composite z-score [4]: 0.922
composite z-score [5]: 1.32
composite z-score [6]: 1.04
z-score [7]: -1.75
composite z-score (Lefty1): 0.973
composite z-score [8]: 0.883
z-score [9]: -1.76 (inactive)
composite z-score [10]: 0.0516
z-score [11]: -4.28 (inactive)
z-score [12]: -1.6 (inactive)
z-score [13]: -1.7 (inactive)
z-score [14]: -1.44 (inactive)
composite z-score [15]: 0.299
composite z-score [16]: -0.0566
composite z-score (Torsin-1A (Homo sapiens) [17]): 0.245
composite z-score (Torsin-1A (Homo sapiens) [18]): 0.243
composite z-score [19]: 1.34
